This excerpt belongs to a sample that is enriched for hits.
AmpC detergent: AmpC beta-lactamase inhibition with detergent present; AmpC hydrolysis of nitrocefin, absorbance 480 nm, 0.01% Triton; Potency, µM (top dose mostly 114 µM), for the others: top-dose activity change, negative = inhibition, most hits filed as inhibitors; P00811; 370,000 compounds, 0.041% hits;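 further: potency means the concentration at half of the fitted maximal effect; 0% = no-compound wells and -100% = no-enzyme wells; nearly all actives have a fitted effect of over 25% in size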
Target sequence (P00811 whole entry, looked up): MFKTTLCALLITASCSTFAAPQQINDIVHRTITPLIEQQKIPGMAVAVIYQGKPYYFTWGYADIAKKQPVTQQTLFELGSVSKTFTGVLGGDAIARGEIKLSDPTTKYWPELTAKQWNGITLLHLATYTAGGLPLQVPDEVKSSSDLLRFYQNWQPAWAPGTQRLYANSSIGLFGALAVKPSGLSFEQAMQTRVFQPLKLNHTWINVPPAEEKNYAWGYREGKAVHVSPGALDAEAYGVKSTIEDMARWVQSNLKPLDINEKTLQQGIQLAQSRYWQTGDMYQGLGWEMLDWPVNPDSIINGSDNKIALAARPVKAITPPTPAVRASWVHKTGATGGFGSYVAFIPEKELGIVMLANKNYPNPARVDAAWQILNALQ
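20 mM phosphate pH 7.0 + 0.01% (detergent screen) or 0.0001% Triton X-100; 5.3 nM AmpC reagent; cpd preinc 15 min RT; nitrocefin (800 uM stock) to start; A480 q20 s × 4 min; Activity was normalised to no-enzyme and no-compound control wells.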
Shiga inhibitor: Shiga toxin inhibition; 290,000 compounds, 9.2% hits; Vero cells, Shiga toxin protein synthesis inhibition reporter; inhibition, % at 38.7 µM; AID 2315; in the data active means inhibition mostly above about 28%, no sharp cut-off; inactive means mostly below about 43%; further: 0% is about no effect
AMA1 RON2 block: inhibitors of Plasmodium falciparum AMA1-RON2 interaction | Potency, µM (titrated, usually from 58.2 µM), inactives show at the highest dose activity change, negative = inhibition, usual class: inhibitors | AlphaScreen AMA1-biotinylated RON2 peptide binding | AID 720542 | 360,000 compounds, 0.2% hits;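 further: potency means the concentration at half of the fitted maximal effect; 0% = vehicle wells and -100% = peptide control; nearly all actives have a fitted effect of over 45% in size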
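AMA1 (3D7) with his tag at 25 nM final met compounds first, then biotinylated RON2 peptide at 25 nM; detection used donor plus acceptor beads, 10 µg/mL apiece, read by AlphaScreen after 30 min at room temperature.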
CHX counter: counter-screen for Shiga toxin inhibitors: cycloheximide protein synthesis inhibition; cell reporter, cycloheximide protein synthesis inhibition counterscreen; max response, %; 300,000 compounds, 12% hits; in the data active means max response mostly above about 13%, no sharp cut-off; inactive means mostly below about 14%; further: read at 38.3 µM for the half of the compounds with a filed dose; 0% is about no effect
AmpC no deterg: inhibitors of E. coli AmpC beta-lactamase without detergent. 330,000 compounds, 0.52% hits. AmpC nitrocefin hydrolysis, absorbance 480 nm, 0.0001% Triton. Potency, µM (top dose mostly 57.1 µM), inactives show at the highest dose activity change, negative = inhibition, hits mostly inhibitors. P00811;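 further: potency means the concentration at half of the fitted maximal effect; plate controls were no compound for no effect and no enzyme for full effect; nearly all actives have a fitted effect of over 20% in size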
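20 mM phosphate pH 7.0 + 0.01% (detergent screen) or 0.0001% Triton X-100; 5.3 nM AmpC reagent; cpd preinc 15 min RT; nitrocefin (800 uM stock) to start; A480 q20 s × 4 min; Activity was normalised to no-enzyme and no-compound control wells.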
SARS PLP yeast: blocks SARS-CoV papain-like protease in a yeast assay | 330,000 compounds, 0.19% hits | S. cerevisiae expressing SARS-CoV PLpro, growth rescue | Potency, µM (doses to about 32.9 µM), inactives show at the top dose activity, positive = growth rescue, actives largely listed as activators; calls by dose curve; further: potency means the concentration at half of the fitted maximal effect; 0% is about no effect; nearly all actives have a fitted effect of over 55% in size
An asterisk follows results filed as active; u = inconclusive; x = not tested or not shown; [ ] = another dose, or the depositor's remark. Unless noted, the call rests on the fitted dose curve; in most records, active means well fitted curve in the direction sought with a large enough effect; inconclusive means small, poorly fitted or top-dose-only effect, or another doubt; inactive means no such curve, though single readings can be large; an effect the other way counts as inactive or inconclusive.

SMILES	AmpC detergent	Shiga inhibitor	AMA1 RON2 block	CHX counter	AmpC no deterg	SARS PLP yeast
O=C(CCN1C(=O)/C(=C/C=C/c2ccccc2)SC1=S)Nc1cccnc1	-9%	86*	-1%[2.32 µM]	47*	u	14%
Cc1ccc(NC(=S)NC(=O)c2ccc(Br)o2)c(C)c1	7%	61*	3%	29*	-21%	0%
Cc1ccc(N2C(=O)c3ccccc3C2C(=O)c2ccc(C)c(C)c2O)cc1 (centres undefined)	-5%	31	u	18*	-25%	-3%
CC[C@H]1c2[nH]c3ccc(C(C)C)cc3c2[C@@H]2CCN3C(=O)CCC[C@H]1[C@H]23	x	x	-10%	x	x	x
CCCC(=O)NC(C)c1nc2ccccc2[nH]1 (centres undefined)	-3%	6	8%	-2	-4%	10%
O=C(Nc1ccccc1)OCCNC(=O)c1cccc(Br)c1	-1%	-3	6%	4	-34%	-1%
C/C=C(\C)C(=O)Nc1cccc(C2=NOC3(C2)C[C@@H](C(N)=O)N(C(=O)/C(C)=C/C)C3)c1 (some centres undefined)	-5%	4	4%	-4	16%	-1%
CC(/C=C/c1ccccc1F)=N\NC(=O)c1ccccc1	3%	160*	83%	55*	-27%	0%
CCc1ccc(NC(=S)N2CCCC2)cc1	-5%	78*	-5%	36*	1%	2%
COc1cccc2cc(C(=O)N3CCN(c4ccccn4)CC3)c(=O)oc12	12%	35	11%	32*	2%	6%
CCOc1ccc2nc(N3CCCC(C(=O)NCCCOC)C3)sc2c1 (centres undefined)	-1%	x	x	x	x	x
CCN1CCN(C(=O)c2cc3sccc3n2CC(=O)c2ccccc2)CC1	u	-8	-16%	-1	23%	4%
O=c1cc(CO)occ1OCc1ccccc1	-1%	11	-8%	9	-2%	8%
O=C(O)CCNc1ccc(Cl)cc1	-4%	-6	-11%	-2	-13%	-1%
Nc1cccn2c(-c3ccc(Cl)cc3)cnc12	4%	197*	5%	47*	-45%	-9%
Cc1ccc(-c2ccnc3c(Br)c(C)nn23)cc1	u	18	52%	-4	-3%	-3%
O=C(Cn1cc2c(n1)CCCCC2)Nc1ccccc1Cl	6%	21	-5%	12*	-3%	-3%
CCN(CCCNC(=O)c1cc2cc3ccc(C)cc3nc2s1)c1ccccc1	-10%	x	x	x	x	x
O=C(Nc1cccnc1)c1ccc(COc2ccccc2Br)o1	0%	16	-7%	-2	-13%	-5%
O=C(O)CCCc1ccc2c(c1)CCc1ccccc1-2	-11%	x	7%	x	-19%	-4%
Nc1cc(C(=O)OCC(=O)NNC(=O)c2ccccc2F)ccc1Cl	x	x	91%	x	3%	-1%
O=Cc1cn(CCC(=O)O)nc1-c1cc2ccccc2o1	2%	7	8%	3	-15%	-1%
COc1ccc(-c2cn(CCCOCc3ccccc3)nn2)cc1	9%	25*	3%	16*	15%	-14%
COc1ccc(CC(=O)Nc2ccc(C(C)=O)cc2)cc1	-6%	45	5%	28*	-35%	1%
O=C(c1cccs1)n1nc(-c2ccco2)nc1SCc1ccccc1	4%	41*	-3%	26*	-23%	-2%
SMILES	AmpC detergent	Shiga inhibitor	AMA1 RON2 block	CHX counter	AmpC no deterg	SARS PLP yeast
Nc1ccc(Nc2nc3ccccc3[nH]2)cc1	-12%	-6	35%	6	-33%	6%
Clc1ccccc1/C=C/c1ccnc2ccccc12	4%	63*	16%	46*	-15%	-1%
O=C1C(Nc2ccccc2)=C/C(=N/S(=O)(=O)c2cccs2)c2ccccc21	-5%	16	u	11	10µM*	-76%
Cc1nc2c(o1)C(=O)c1ccccc1C2=Nc1ccccc1	x	x	-29%	x	x	x
CCNC(=O)NC(=O)C(C)OC(=O)c1oc2ccc(OC)cc2c1C (centres undefined)	2%	-4	4%	5	-7%	6%
CCOc1ccccc1-c1nnc(SCC(=O)NC2CC3CCC2C3)n1CC (centres undefined)	u	-3	-2%	-2	4%	-2%

Compound activity from PubChem BioAssay.
